We go through three compounds from the supplement of paper PMC11577813, “Eurasian spruce bark beetle detects lanierone using a highly expressed specialist odorant receptor, present in several functional sensillum types” (BMC Biology, 2024).

± gives the standard deviation of the averaged measurements.

In this assay the test system is lanierone-responsive B-neuron OSN class (ItypOR36). Put plainly: net action potential response of lanierone B-neuron (blank-subtracted) (spikes/s (Hz)); higher = stronger excitation. Particulars: 10 µg on filter paper, neuron: B neuron (small spike amplitude). How it is done: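 Single sensillum recordings from antennal olfactory sensilla of live adult Ips typographus. Each compound was 10 µg in paraffin oil, delivered as a 0.5 s puff. Net response = spikes in the first 0.5 s of response minus the 0.5 s pre-stimulus count, doubled to give Hz, with blank response subtracted. Values are for the small-spike lanierone-responsive B-neuron (putatively expressing ItypOR36), recorded in sensilla co-housing the A-neuron class; N = 1-4, averaged.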

Setting [1] is: co-localized A-neuron class: (4S)-cis-verbenol.
The mark [2] stands for this setting: co-localized A-neuron class: (5S,7S)-trans-conophthorin.
Where [3] appears, read: co-localized A-neuron class: (+)-isopinocamphone.
Setting [4] is: co-localized A-neuron class: (+)-trans-4-thujanol.
Where [5] appears, read: co-localized A-neuron class: ipsdienol.
Setting [6] is: co-localized A-neuron class: myrcene.
Setting [7] is: co-localized A-neuron class: p-cymene.

`O=Cc1ccccc1` [Benzaldehyde]: the “net action potential response” value is, setting by setting: under setting [1], 0 ± 3.5; under setting [2], 0.667 ± 1.1; under setting [3], -2.67 ± 3.1; under setting [4], -2.5 ± 10; under setting [5], 2 ± 7.2; under setting [6], -6. In addition, under setting [7], the “net action potential response” value is 0.

For `C=CCc1ccc(OC)cc1` [Estragole], the “net action potential response” value runs as follows: under setting [1], 1.33 ± 7.6; under setting [2], 0 ± 7.8; under setting [3], 0 ± 2; under setting [4], 0 ± 4.3; under setting [5], 4 ± 5.3; under setting [6], -8. Further, the “net action potential response” value under setting [7] was -2.67 ± 1.1.

Turning to `Cc1ccccc1` [Toluene], the “net action potential response” value is, setting by setting: under setting [1], 2 ± 4; under setting [2], -1 ± 5; under setting [3], -4; under setting [4], 1 ± 1.1; under setting [5], -2 ± 3.5; under setting [6], 0. Besides, the “net action potential response” value under setting [7] was 0.
